In ChEMBL document CHEMBL1961873, “Compounds: GSK PKIS; Assays: Nanosyn kinase panel” (2012) one finds inhibition data, which are given here for 31 compounds.

Values joined by “and” are separate entries in the source; they are usually repeats but may differ in a detail not shown here. Identical values can stand only once.

Sequence of Fibroblast growth factor receptor 3 (Homo sapiens) (P22607 23-806 limits assumed): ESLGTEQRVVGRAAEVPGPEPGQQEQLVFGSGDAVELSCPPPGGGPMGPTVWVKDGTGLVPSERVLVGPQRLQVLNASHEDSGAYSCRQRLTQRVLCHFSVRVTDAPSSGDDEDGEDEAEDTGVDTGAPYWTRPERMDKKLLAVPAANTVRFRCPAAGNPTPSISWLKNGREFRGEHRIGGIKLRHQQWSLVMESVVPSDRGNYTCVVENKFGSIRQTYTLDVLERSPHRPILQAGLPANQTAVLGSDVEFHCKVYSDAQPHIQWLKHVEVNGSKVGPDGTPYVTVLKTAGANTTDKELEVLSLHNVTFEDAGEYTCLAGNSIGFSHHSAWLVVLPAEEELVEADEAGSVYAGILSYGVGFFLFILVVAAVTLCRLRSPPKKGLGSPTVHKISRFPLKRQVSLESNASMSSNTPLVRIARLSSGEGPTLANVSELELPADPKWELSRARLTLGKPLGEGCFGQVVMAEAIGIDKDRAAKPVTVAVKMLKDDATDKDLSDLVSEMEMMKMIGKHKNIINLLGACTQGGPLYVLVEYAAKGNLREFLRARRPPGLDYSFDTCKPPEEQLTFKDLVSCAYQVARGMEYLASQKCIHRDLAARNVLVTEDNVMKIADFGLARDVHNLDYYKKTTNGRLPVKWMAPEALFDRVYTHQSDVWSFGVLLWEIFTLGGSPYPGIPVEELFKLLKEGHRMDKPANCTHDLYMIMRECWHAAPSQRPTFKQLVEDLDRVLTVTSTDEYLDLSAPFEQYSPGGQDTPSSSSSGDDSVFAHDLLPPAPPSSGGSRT

One test has as its target Fibroblast growth factor receptor 3 (Homo sapiens) (UniProt P22607). Conditions: at 0.1 µM.
With `COc1ccccc1-c1cc(/C=C2\C(=O)Nc3ncc(Br)cc32)cc(Br)c1O`, the inhibition is 8.55%. In the case of `COc1cc2c(cc1Nc1nc(Nc3cccc(F)c3C(N)=O)c3cc[nH]c3n1)N(C(=O)CN1CCN(C(C)C)CC1)CC2`, the inhibition came to 7.88%. For the compound `COc1ccc(-c2nn3ncccc3c2-c2ccnc(Nc3ccc(F)c(F)c3)n2)cc1`, the inhibition stood at 5.17%.

For `Cc1cc(O)cc(C)c1/C=C/c1cncc(C(N)=O)c1`, the inhibition stood at 4.56%. The same measure, in the same setting: next, `Cc1nnc(-c2cccc(-c3ccc(C(=O)NCC4CC4)cc3)c2)o1`: 6.23%; `O=C(O[C@H]1CN[C@H](C#Cc2cc3ncnc(Nc4ccc5c(cnn5Cc5ccccc5)c4)c3s2)C1)N1CCOCC1`: 0.4%.

Consider `CC(C)c1ccc(-c2cc(-c3c[nH]nc3-c3ccccn3)ccn2)cc1`, for which the inhibition was determined as 3.55%. Same read-out and setting: next, `COC(=O)Nc1nc2ccc(Oc3ccc(NC(=O)Nc4cc(C(F)(F)F)ccc4F)cc3)cc2s1`: 5.73%; `CC1=C(C(=O)Nc2ccc3[nH]ncc3c2)C(c2ccc(F)cc2)N=C(c2ccc(C(F)(F)F)nc2)N1` (stereo unspecified): 4.88%; `Cc1cc(O)cc(C)c1/C=C/c1cncc(C(=O)OC(C)(C)C)c1`: 7.81%. For `COC(=O)Nc1nc2cc(Oc3ccc(NC(=O)Nc4ccccc4)cc3)ccc2[nH]1`, the inhibition was 5.75%. The same measure, in the same setting: as for `CC1(C)CC(n2cnc(-c3ccc(F)cc3)c2-c2ccnc(N)n2)CC(C)(C)N1`, the figure is 1.59%. The same measure, in the same setting: next, `COc1cc(N2CCN(C(C)C)CC2)ccc1Nc1nc(Nc2cccc3ncccc23)c2cc[nH]c2n1`: 0.3%; `c1ccc(-c2n[nH]cc2-c2ccnc(-c3ccc(OCCn4ccnc4)cc3)c2)nc1`: 1.79%. On the same count and under the same terms, as for `Nc1ncnc2occ(-c3ccc(NC(=O)Nc4cc(C(F)(F)F)ccc4F)cc3)c12`, the figure is 6.93% and 1.4%.

The target is the same in the next test. The following applies: at 1 µM.
With `NS(=O)(=O)c1ccc(N/N=C2\C(=O)Nc3ccc(C(=O)NCc4ccncc4)cc32)cc1`, the inhibition is 8.12%. Take `Nc1nccc(-c2c(-c3ccc(F)cc3)ncn2C2CCNCC2)n1`: the inhibition was -1.53% and 2.36%. Same read-out and setting: next, `CCOc1ccc2c(-c3ccnc(Nc4cc(OC)cc(C(F)(F)F)c4)n3)cnn2n1`: 2.09%; `CS(=O)(=O)CCNCc1ccc(-c2ccc3ncnc(Nc4ccc(OCc5cccc(C(F)(F)F)c5)cc4)c3c2)o1`: 10.7%; `Fc1ccc(Nc2nccc(-c3c(-c4ccc(C(F)(F)F)cc4)nn4ncccc34)n2)cc1F`: 4.25%. As to `COc1cccc(-n2ncc3c(N/N=C/c4ccc(C(=O)NCCN(C)C)cc4)ncnc32)c1`, the inhibition stood at 9.95%. Same read-out and setting: as for `CCn1c(-c2nonc2N)nc2cncc(C(=O)NCCNC)c21`, the figure is 5.02%. Same read-out and setting: as for `COc1cc(Nc2ncc(-c3ccccc3)o2)cc(OC)c1`, the figure is 10.2%; as for `O=C1Nc2ccccc2/C1=C1\CCc2cc(O)ccc21`, 30.9%. Same read-out and setting: as for `CS(=O)(=O)CCNCc1ccc(-c2ccc3ncnc(Nc4ccc(OCc5ccccc5)cc4)c3c2)o1`, the figure is 3.89%.

As for `FC(F)(F)CNc1nccc(-c2cnn3ncccc23)n1`, the inhibition stood at 2.58%. Same read-out and setting: as for `Cc1c2ccc(N(C)c3ccnc(Nc4cccc(S(N)(=O)=O)c4)n3)cc2nn1C`, the figure is 70.1%; as for `CN1CCC(n2cnc(-c3ccc(F)cc3)c2-c2ccnc(NCCO)n2)CC1`, 5.67%. On to `NS(=O)(=O)c1cccc(N/C=C2\C(=O)Nc3ccccc32)c1`, for which the inhibition came out at 21%. Still for that read-out and setting: as for `CNC(=O)c1ncccc1Nc1nc(Nc2cc3c(cc2OC)CCCN3C(=O)CN(C)C)nc2[nH]ccc12`, the figure is 4.61%.

With `COc1c(C(N)=O)cc(-c2ccc(Cl)cc2)cc1-c1ccc(S(N)(=O)=O)cc1`, the inhibition is 6.87%. Turning to `COc1ccccc1-c1cc(/C=C2\C(=O)Nc3ncc(Br)cc32)cc(Br)c1O`, the inhibition was 14%.

`COc1cc2c(cc1Nc1nc(Nc3cccc(F)c3C(N)=O)c3cc[nH]c3n1)N(C(=O)CN1CCN(C(C)C)CC1)CC2`: the inhibition was 3.19%. On the same count and under the same terms, as for `COc1ccc(-c2nn3ncccc3c2-c2ccnc(Nc3ccc(F)c(F)c3)n2)cc1`, the figure is 7.65%.

As for `Cc1cc(O)cc(C)c1/C=C/c1cncc(C(N)=O)c1`, the inhibition was determined as 4.79%. In the case of `Cc1nnc(-c2cccc(-c3ccc(C(=O)NCC4CC4)cc3)c2)o1`, the inhibition amounted to 6.22%. Still for that read-out and setting: as for `O=C(O[C@H]1CN[C@H](C#Cc2cc3ncnc(Nc4ccc5c(cnn5Cc5ccccc5)c4)c3s2)C1)N1CCOCC1`, the figure is 0.43%. As for `CC(C)c1ccc(-c2cc(-c3c[nH]nc3-c3ccccn3)ccn2)cc1`, the inhibition was 1.81%. Turning to `COC(=O)Nc1nc2ccc(Oc3ccc(NC(=O)Nc4cc(C(F)(F)F)ccc4F)cc3)cc2s1`, the inhibition turned out to be 11.5%. Consider `CC1=C(C(=O)Nc2ccc3[nH]ncc3c2)C(c2ccc(F)cc2)N=C(c2ccc(C(F)(F)F)nc2)N1` (stereo unspecified), for which the inhibition amounted to 7.89%. Same read-out and setting: next, `Cc1cc(O)cc(C)c1/C=C/c1cncc(C(=O)OC(C)(C)C)c1`: 7.63%. On the same count and under the same terms, as for `COC(=O)Nc1nc2cc(Oc3ccc(NC(=O)Nc4ccccc4)cc3)ccc2[nH]1`, the figure is 3.54%; as for `CC1(C)CC(n2cnc(-c3ccc(F)cc3)c2-c2ccnc(N)n2)CC(C)(C)N1`, 1.55%. On the same count and under the same terms, as for `COc1cc(N2CCN(C(C)C)CC2)ccc1Nc1nc(Nc2cccc3ncccc23)c2cc[nH]c2n1`, the figure is 0.87%. For the compound `c1ccc(-c2n[nH]cc2-c2ccnc(-c3ccc(OCCn4ccnc4)cc3)c2)nc1`, the inhibition came out at 4.74%. Regarding `Nc1ncnc2occ(-c3ccc(NC(=O)Nc4cc(C(F)(F)F)ccc4F)cc3)c12`, the inhibition was 34.3% and 17.9%.

The term inhibition denotes the drop in the measured response relative to a control, in per cent.
